The source of these data is PubChem BioAssay.

Assay [1] in a line: polyglutamine-triggered caspase-3 activation inhibitors, cell-based (AID 1583). The settings on record: polyglutamine-induced caspase-3 activation, cell assay; stronger effect = higher value;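 tested at 10 µM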.
A short description of assay [2]: suppressors of polyQ aggregation in yeast, 75Q-TubU reporter (AID 1593). The settings on record: Yeast 75Q polyglutamine aggregation reporter.
Assay [3] is described as follows: rescue of polyQ-huntingtin neuronal dysfunction in worms, whole organism, C. elegans mechanosensory neurons, N-terminal huntingtin (AID 1599). The conditions noted are these: touch response, stronger effect = higher value.
Assay [4] is described as follows: inhibitors of mitochondrial cytochrome c release, biochemical, purified mitochondria (AID 1603).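 Note: mouse liver mitochondria challenged with calcium chloride; signal normalized to the plate average as 100%.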 The settings on record: stronger effect = lower value.
The nature of assay [5]: inhibitors of polyQ protein aggregation (AID 1604). The conditions noted are these: polyglutamine-induced protein aggregation inhibition assay; stronger effect = higher value; tested at 2.5 µM.
Assay [6] can be described thus: enhancers of glutamate uptake in motor neurons, MN-1 cell line (AID 1612).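 Note: tested at 1 µM final; 0% = mean of DMSO vehicle wells on each plate; positive means more glutamate uptake than control and negative means less.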 The conditions noted are these: MN-1 motor neuron cells, stronger effect = higher value.
The nature of assay [7]: reducers of polyQ inclusions in PC12 cells, cell-based, NGF-treated PC12, GFPQ80 (AID 1614).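 Note: lower means fewer inclusions and 0 means no inclusions at all.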 The conditions noted are these: PC12 NGF-treated GFP-polyQ80 inclusion reduction.
The nature of assay [8]: suppressors of polyglutamine aggregation in yeast, 75Q-TubH (AID 1616). The conditions noted are these: S. cerevisiae 75Q-TubH polyglutamine aggregation suppression; stronger effect = higher value.
In assay [9] the target is 6-phosphogluconate dehydrogenase, decarboxylating (Homo sapiens) (UniProt P52209). Description: 6PGD enzyme inhibitors, primary screen, biochemical, human, recombinant enzyme, NADPH absorbance (AID 1159550). The settings on record: recombinant 6PGD, NADPH absorbance 341 nm; at 10 µM; stronger effect = higher value.
6-phosphogluconate dehydrogenase, decarboxylating (Homo sapiens), sequence (P52209 whole entry, looked up): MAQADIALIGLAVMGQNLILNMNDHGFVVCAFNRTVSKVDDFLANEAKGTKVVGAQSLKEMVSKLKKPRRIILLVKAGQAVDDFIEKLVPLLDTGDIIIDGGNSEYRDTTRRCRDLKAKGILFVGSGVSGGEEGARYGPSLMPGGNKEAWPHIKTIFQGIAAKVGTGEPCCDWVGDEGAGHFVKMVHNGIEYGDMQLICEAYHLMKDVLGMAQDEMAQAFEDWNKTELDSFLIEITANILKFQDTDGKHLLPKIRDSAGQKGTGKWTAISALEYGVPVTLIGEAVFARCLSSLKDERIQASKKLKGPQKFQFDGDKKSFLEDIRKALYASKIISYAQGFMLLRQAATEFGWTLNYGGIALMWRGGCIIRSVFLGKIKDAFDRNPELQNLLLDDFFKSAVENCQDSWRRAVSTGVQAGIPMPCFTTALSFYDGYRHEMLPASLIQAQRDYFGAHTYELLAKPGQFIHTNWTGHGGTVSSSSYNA
A short description of assay [10]: differential killing of epithelial or mesenchymal cells, primary screen, imaging, PC-3E GFP, TEM4-18 mCherry, co-culture (AID 1345086;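 active = compounds killing one labelled cell type while sparing the other, by normalised counts and ratio limits, not self-fluorescent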;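 for all read-outs here: cells exposed to compound for 72 h before imaging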;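 for red/green cell ratio (normalised): normalised mesenchymal count divided by normalised epithelial count so high means epithelial killing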). The settings on record: imaging cell counts, at 1 µM; for red/green cell ratio (normalised): actives lie on both sides.
Assay [11] is described as follows: sensitizers of A549 cells to miR-34 induction, primary screen, imaging, A549 dox-inducible miR-34, nuclei and caspase counts (AID 1347080;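 active = compounds whose cell count with miR-34 switched on is under 0.7 times the count with it off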). The settings on record: A549 miR-34 inducible, Hoechst nuclei count, 48 h.
Assay [12] can be described thus: survival rescue of mitochondrial mutant cells in low glucose, primary screen, MELAS cybrids, Rieske KO mouse fibroblasts, CellTiter-Glo (AID 1508586;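 active = mean z-score across replicates of 1.96 or higher in either the MELAS or the Rieske mutant cell line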;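 note: z relative to plate mean and SD of compound and empty wells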). On the technique in general: Cellular ATP, detected with luciferase, serves as a proxy for viable cell number.
The target in assay [13] is NAD(+) hydrolase SARM1 (Homo sapiens) (UniProt Q6SZW1). Description: SARM1 TIR NADase inhibitors, cell lysate, NAD-Glo luminescence (AID 1508614;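 active = compound whose remaining NAD level is above about 45 nM, limit read from the data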;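 note: higher remaining NAD means stronger inhibition of SARM1 NADase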). The settings on record: SAM-TIR HEK293T lysate NADase, at 1 µM, stronger effect = higher value.
NAD(+) hydrolase SARM1 (Homo sapiens), sequence (Q6SZW1 whole entry, looked up): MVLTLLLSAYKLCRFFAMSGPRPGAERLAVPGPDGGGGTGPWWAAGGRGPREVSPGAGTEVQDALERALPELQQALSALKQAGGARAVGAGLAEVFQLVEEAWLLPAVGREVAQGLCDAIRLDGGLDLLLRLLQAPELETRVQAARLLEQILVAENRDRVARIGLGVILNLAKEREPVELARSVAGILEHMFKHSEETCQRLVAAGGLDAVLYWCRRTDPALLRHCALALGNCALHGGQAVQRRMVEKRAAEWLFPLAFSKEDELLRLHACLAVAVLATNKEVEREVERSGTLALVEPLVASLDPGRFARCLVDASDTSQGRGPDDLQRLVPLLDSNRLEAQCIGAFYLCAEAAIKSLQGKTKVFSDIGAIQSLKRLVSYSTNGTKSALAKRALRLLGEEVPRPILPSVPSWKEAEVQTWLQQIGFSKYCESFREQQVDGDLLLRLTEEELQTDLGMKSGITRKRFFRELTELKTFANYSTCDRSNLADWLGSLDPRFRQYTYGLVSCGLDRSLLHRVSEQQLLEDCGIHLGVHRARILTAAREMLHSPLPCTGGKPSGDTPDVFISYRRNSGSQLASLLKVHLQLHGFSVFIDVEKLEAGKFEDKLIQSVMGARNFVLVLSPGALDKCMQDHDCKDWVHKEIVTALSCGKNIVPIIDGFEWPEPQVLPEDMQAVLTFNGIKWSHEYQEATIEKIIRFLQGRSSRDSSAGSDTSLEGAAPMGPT
Assay [14] in a line: liver-stage malaria parasite growth inhibition, primary screen, cell-based, HepG2, luciferase luminescence, HepG2 viability (AID 624349; in the data active = parasite load remaining mostly below about 12%, no sharp cut-off; inactive = mostly above about 10%;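 note: 100% = mean of DMSO negative control wells on the same plate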). The conditions noted are these: P. berghei liver stage in HepG2, luciferase luminescence, concentration not given here; parasite load remaining: stronger effect = lower value; viability: measured here: HepG2 viability without parasites.
The target of assay [15] is Mitogen-activated protein kinase 7 (Homo sapiens) (UniProt Q13164). Description: ERK5 transactivation activators in reporter cells, primary screen, cell-based, HTS (AID 1508626;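 active = luciferase signal above three times the same-plate solvent-only control wells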;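 note: luciferase driven by Gal4-ERK5 fusion binding five Gal4 sites before minimal TATA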). The settings on record: HeLa Gal4-ERK5 transactivation, 18 h, at 5 µM, stronger effect = higher value.
Mitogen-activated protein kinase 7 (Homo sapiens), sequence (Q13164 whole entry, looked up, the tested form may be a part): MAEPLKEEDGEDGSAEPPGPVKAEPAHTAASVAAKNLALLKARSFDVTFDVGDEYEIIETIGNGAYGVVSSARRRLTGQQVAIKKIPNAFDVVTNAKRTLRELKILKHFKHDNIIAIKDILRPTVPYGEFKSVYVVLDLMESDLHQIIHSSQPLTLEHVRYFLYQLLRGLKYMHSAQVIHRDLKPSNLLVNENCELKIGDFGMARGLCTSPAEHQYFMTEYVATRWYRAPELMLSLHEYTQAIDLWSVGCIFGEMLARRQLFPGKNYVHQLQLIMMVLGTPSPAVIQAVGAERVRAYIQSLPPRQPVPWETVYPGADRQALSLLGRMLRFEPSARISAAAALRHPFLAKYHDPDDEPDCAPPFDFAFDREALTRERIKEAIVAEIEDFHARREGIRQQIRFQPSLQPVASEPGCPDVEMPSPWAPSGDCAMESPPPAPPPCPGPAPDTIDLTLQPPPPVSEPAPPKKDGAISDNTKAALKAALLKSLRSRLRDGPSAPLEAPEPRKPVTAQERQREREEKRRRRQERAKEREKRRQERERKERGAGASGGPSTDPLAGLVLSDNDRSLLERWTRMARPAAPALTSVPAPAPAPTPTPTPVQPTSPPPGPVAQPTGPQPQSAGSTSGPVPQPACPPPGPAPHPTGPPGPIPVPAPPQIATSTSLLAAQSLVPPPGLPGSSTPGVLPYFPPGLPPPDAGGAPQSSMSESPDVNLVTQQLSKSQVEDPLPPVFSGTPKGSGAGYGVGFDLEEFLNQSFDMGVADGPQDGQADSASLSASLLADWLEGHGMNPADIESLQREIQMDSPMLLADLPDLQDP
In assay [16] the test system is Aerobactin synthetase IucA (Klebsiella pneumoniae hvKP1). Description: Biochemical IucA enzyme inhibition primary screen of the Spectrum library (AID 1346200; call rule not given here;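 note: 100% = wells without compound and 0% = wells lacking enzyme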). The conditions noted are these: malachite green pyrophosphate, A620, at 8 µM, stronger effect = lower value.
[17] abbreviates: measured here: epithelial PC-3E GFP cell survival.
Where [18] appears, read: measured here: mesenchymal TEM4-18 mCherry cell survival.
Setting [19] is: measured here: relative caspase fold change +Dox/-Dox.
The mark [20] stands for this setting: measured here: total cells with miR-34 induction, stronger effect = lower value.
Setting [21] is: measured here: total cells without miR-34 induction.

Values joined by “and” are separate entries in the source; they are usually repeats but may differ in a detail not shown here. Equal entries are not always repeated. For part of these data: Entries with a potency or affinity are not part of this list. Active and inactive are the calls of the source.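 Rule for the calls, unless noted: active = at least 20% inhibition of 6-phosphogluconate dehydrogenase activity; inactive = the rest.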

In general, inhibition refers to the change of the read-out against control, counted positive when it falls. For the molecule `CC(=O)OC1CN2CCC1CC2` (stereo not drawn), the inhibition is 0.37% in [1] and 8.99% (inactive) in assay [9]. This molecule also showed a score in [2] of 1.53. The same molecule registered a rescue above control in assay [3] of -10.7. Besides, the cytochrome c release ratio in [4] was 0.82. Also, the inhibition of aggregation in assay [5] is 22.1%. Also, in [6], the glutamate uptake change was determined as 24.5%. The molecule further gave an inclusion score in assay [7] of 2. In addition, in [8], the aggregation suppression score worked out at 1.12. Besides, the red/green cell ratio (normalised) in assay [10] is 0.81 (inactive). Moreover, the normalised cell number in [10] (setting [17]) came out at 1.08; in [10] (setting [18]), 0.87. Besides, the results for the fold change in assay [11] (stronger effect = lower value) and in assay [11] (setting [19]) were 0.909 (inactive) and 0.869, respectively. Moreover, the cell count was 8550 in assay [11] (setting [20]) and 9400 in assay [11] (setting [21]). The z-score in assay [12] (MELAS cybrid survival, CellTiter-Glo 48 h, stronger effect = higher value) is -3.18 (inactive); in assay [12] (Rieske KO mouse fibroblast survival, CellTiter-Glo 72 h) it was -1.86. The remaining NAD in [13] is 10 nM (inactive).

What is called viability is a read-out of living cells in per cent, often relative to untreated cells. On to `O=C1CCO1`, for which the inhibition in [1] is 12.7%; in assay [9] it was -4.86% (inactive). For the same molecule, the score in assay [2] came to 1.2. The molecule also displayed a rescue above control in assay [3] of 11.7. The cytochrome c release ratio in [4] worked out at 1.11. Moreover, the inhibition of aggregation in assay [5] came to 22.4%. Also, in assay [6], the glutamate uptake change stood at 5.98%. Further, in [7], the inclusion score is 2. This molecule also returned an aggregation suppression score in [8] of 1.23. The parasite load remaining in assay [14] is 165% (inactive) and 39.1% (inactive). For the same molecule, in [14], the viability was 91.2% and 89.3%. The red/green cell ratio (normalised) in assay [10] is 1.22 (inactive). Besides, the figures for the normalised cell number in [10] (setting [17]) and in assay [10] (setting [18]) were 0.9 and 1.09, respectively. For the same molecule, the results for the fold change in assay [11] (stronger effect = lower value) and in assay [11] (setting [19]) were 0.872 (inactive) and 2.98, respectively. For the same molecule, the cell count came to 11800 in assay [11] (setting [20]) and 13500 in [11] (setting [21]). Moreover, the remaining NAD in assay [13] was 10 nM (inactive). Also, in assay [15], the luciferase signal was 100 AU (inactive).

Regarding `OC[C@@H]1CCCN2CCCC[C@H]12`, in [14], the parasite load remaining was 133% (inactive) and the viability came out at 91.1%. In addition, the inhibition in assay [9] is -5.58% (inactive). Besides, the red/green cell ratio (normalised) in assay [10] was 0.92 (inactive). For the same molecule, the normalised cell number in assay [10] (setting [17]) is 0.97. This molecule displayed a normalised cell number in [10] (setting [18]) of 0.89. The activity remaining in assay [16] was 109% (inactive). Moreover, the luciferase signal in [15] was 48 AU (inactive).

With `N#C/C(=C\c1ccc(O)cc1)C(=O)O`, the inhibition was -8.72% in assay [1] and 0.31% (inactive) in assay [9]. Moreover, in assay [2], the score was 1.56. This molecule came in with a rescue above control in [3] of -7.23. The cytochrome c release ratio in assay [4] worked out at 0.76. In addition, in [5], the inhibition of aggregation was -4.76%. Further, the glutamate uptake change in assay [6] was determined as 12%. The same molecule had an inclusion score in assay [7] of 2. In assay [8], this molecule showed an aggregation suppression score of 1.17. Moreover, the red/green cell ratio (normalised) in assay [10] is 0.79 (inactive). Further, the values for the normalised cell number in assay [10] (setting [17]) and in assay [10] (setting [18]) were 1.25 and 0.99, respectively. Also, the luciferase signal in assay [15] was 144 AU (inactive).

Take `CNC(=O)CSP(=S)(OC)OC`: the inhibition in assay [9] was -17.5% (inactive). Also, the activity remaining in assay [16] is 98.2% (inactive).

Turning to `C=CCc1ccc2c(c1)OCO2`, the inhibition is -35.5% in assay [1] and 7.49% (inactive) in assay [9]. The score in assay [2] came out at 0.7. In addition, in assay [3], the rescue above control was -4.01. For the same molecule, in assay [4], the cytochrome c release ratio was found to be 0.78. For the same molecule, the inhibition of aggregation in assay [5] was found to be 27.9%. In addition, in [6], the glutamate uptake change came to 1.11%. Moreover, the aggregation suppression score in assay [8] came to 0.706. In assay [14], the parasite load remaining is 147% (inactive). This molecule also yielded a viability in assay [14] of 87.4%. For the same molecule, the red/green cell ratio (normalised) in [10] was 0.79 (inactive). The results for the normalised cell number in assay [10] (setting [17]) and in assay [10] (setting [18]) were 1.31 and 1.03, respectively. Further, in assay [16], the activity remaining is 124% (inactive). Further, in assay [15], the luciferase signal was 40 AU (inactive).

Take `COC(=O)COc1ccc(Cl)cc1Cl`: in assay [9], the inhibition is -25.1% (inactive). For the same molecule, in assay [16], the activity remaining was 109% (inactive).

As for `O=C(O)CF`, the inhibition in assay [9] is 10.5% (inactive). Further, the red/green cell ratio (normalised) in assay [10] (counts scaled to control wells, 1 = unselective) is 0.92 (inactive). Also, the normalised cell number in assay [10] (setting [17]) came to 1.09; in assay [10] (setting [18]) it was 1. The luciferase signal in assay [15] is 80 AU (inactive).

For `Oc1c(Cl)c(Cl)c(Cl)c(Cl)c1Cl`, the inhibition in assay [9] is 4.09% (inactive). The red/green cell ratio (normalised) in [10] is 0.88 (inactive). Besides, the normalised cell number in [10] (setting [17]) turned out to be 1.25; in [10] (setting [18]), 1.1. In [15], the luciferase signal is 480 AU (active).

Regarding `NCC(N)C(=O)c1ccccc1` (stereo not drawn), the inhibition in [9] was -14.8% (inactive). Besides, the activity remaining in assay [16] was 109% (inactive).

Turning to `CCOP(=S)(OCC)SCn1c(=O)oc2cc(Cl)ccc21`, in assay [9], the inhibition is -13.8% (inactive). Further, in assay [16], the activity remaining was 96.1% (inactive).

Turning to `COc1c(CC=C(C)C)c2c(c3oc(=O)c(-c4ccc(O)cc4)c(O)c13)C=CC(C)(C)O2`, in assay [9], the inhibition is -2.87% (inactive). The activity remaining in assay [16] was 114% (inactive).

With `C=C(C)[C@@H]1[C@H]2OC(=O)[C@@H]1[C@]1(O)C[C@H]3O[C@]34C(=O)O[C@H]2[C@]14C`, the inhibition is -31.3% in assay [1] and 2.77% (inactive) in assay [9]. For the same molecule, in assay [2], the score worked out at 1.33. This molecule registered a rescue above control in assay [3] of 6.9. In addition, the cytochrome c release ratio in [4] worked out at 0.8. Further, the inhibition of aggregation in assay [5] came to 48.7%. Further, the glutamate uptake change in assay [6] was found to be 1.09%. In addition, the inclusion score in assay [7] was determined as 2. For the same molecule, the aggregation suppression score in assay [8] was found to be 1.46. Moreover, the red/green cell ratio (normalised) in [10] is 1.08 (inactive). For the same molecule, the normalised cell number in assay [10] (setting [17]) was determined as 0.99; in [10] (setting [18]), 1.06. The luciferase signal in assay [15] is 76 AU (inactive).
